Experimental data as given in PubChem BioAssay (NCI).
Compounds without any hit were thinned out: in the full panel of roughly 83,000, 20% have a hit.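 Percent growth is the endpoint: 0 to 100 indicates growth inhibition (40 means 60% inhibition), 0 means no net growth, and negative values indicate cell death.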 A number with no mark means an inactive call. Activity calls are given as the source filed them. Rule for the calls: active = growth percent below 10; inactive = the rest.

Experiments:
Experiment in all cases: NCI-60 one-dose screen, 48 h (100 = growth as untreated, 0 = no growth, -100 = all killed)
HCT-15 colon = conditions: 10 µM unless noted
HT29 colon = conditions: 10 µM unless noted
SNB-75 CNS = conditions: 10 µM unless noted
SNB-19 CNS = conditions: 10 µM unless noted
U251 CNS = conditions: 10 µM unless noted
PC-3 prostate = conditions: 10 µM unless noted
SK-MEL-5 melanoma = conditions: 10 µM unless noted
UACC-62 melanoma = conditions: 10 µM unless noted
LOX IMVI melanoma = conditions: 10 µM
SK-MEL-28 melanoma = conditions: 10 µM unless noted

SMILES	growth (HCT-15 colon)	growth (HT29 colon)	growth (SNB-75 CNS)	growth (SNB-19 CNS)	growth (U251 CNS)	growth (PC-3 prostate)	growth (SK-MEL-5 melanoma)	growth (UACC-62 melanoma)	growth (LOX IMVI melanoma)	growth (SK-MEL-28 melanoma)
Cn1cc(-c2cc(N)n3nc(-c4cn(C)c5ccccc45)cc3n2)c2cc(Cl)ccc21	-78.3% (active)	-67.2% (active)	-44% (active)	-0.728% (active)	-74.5% (active)	-38.1% (active)	-67% (active)	-56.2% (active)	-86.5% (active)	-86.7% (active)
COc1cc2oc(-c3cccc(C(=O)Nc4ccc(Cl)cc4)c3)cc(=O)c2c(OCCNC(=O)[C@H](CO)NC(=O)OC(C)(C)C)c1OC	16.5%	-26.9% (active)	74.5%	29.7%	24%	12.9%	-75.2% (active)	7.14% (active)	-67.5% (active)	-23.8% (active)
Cc1ccc(-c2nc(Nc3ccccc3S(N)(=O)=O)c3ccccc3n2)cc1	40.1%	95%	91%	89%	57.5%	64.4%	87%	70.7%	9.36% (active)	107%
Cc1cccc(-c2nc(Nc3ccc(C)c(S(N)(=O)=O)c3)c3ccccc3n2)c1	-19.4% (active)	18%	91.5%	32.5%	29.4%	15.7%	29.5%	43%	-34.7% (active)	38.9%
COc1cc(C2CC(c3ccc(S(=O)(=O)NCCNc4nc(Nc5ccc(F)cc5)nc(N(C)C)n4)cc3)=Nc3c(N)nc(N)nc3N2)cc(OC)c1OC (stereo not drawn)	92.5%	96.5%	82.8%	67.5%	69.6%	86.3%	64.2%	76.4%	66.9%	88.1%
O=C(/C=C/c1cccc(OCc2ccc(F)cc2)c1)c1nc2ccccc2[nH]1	-58.4% (active)	-46.1% (active)	116%	68.4%	-70.9% (active)	15%	65.5%	72.6%	–	104%
O=C(/C=C/c1ccc(-c2ccccc2)cc1)c1nc2ccccc2n1Cc1ccc(F)cc1	22.8%	9.19% (active)	49.2%	44.6%	32.5%	47.6%	47.9%	38.2%	–	28.4%
CSc1ccccc1NC(=O)c1ccc2nn(/C(C#N)=C/c3ccccn3)nc2c1	-62.8% (active)	-91.9% (active)	48.1%	12.3%	-81.6% (active)	-57.7% (active)	-88.8% (active)	-89.6% (active)	–	-91.4% (active)
Cc1cc2c(cc1Cl)C(=O)/C(=C/c1ccc(F)cc1)O2	97.8%	102%	95%	90.3%	89.9%	91.1%	93%	76.6%	–	111%
C=C1CCC2C3(C)COC(c4ccc(F)cc4)OC3CCC2(C)C1CC(O)C1=CCOC1=O (stereo not drawn)	1.99% (active)	27.8%	60.4%	76.4%	59.6%	37.6%	21.9%	47.9%	–	41.4%
Cc1cc(C)cc(C(=O)Nc2cccc(-c3cn(-c4ccc(S(N)(=O)=O)cc4)nn3)c2)c1	79%	80.4%	-7.62% (active)	-27.9% (active)	10.9%	83%	24.4%	12.2%	–	62.4%
CN1CCN(/C(=N\c2sc(-c3ccccc3)nc2-c2ccccc2)c2ccccc2)CC1	16.7%	9.91% (active)	90%	100%	86%	56.8%	75%	75.7%	–	57.7%
